Assay outcomes from PubChem BioAssay.
KCNH2 3.1 block: KCNH2 3.1 (human) potassium channel inhibition. 340,000 tested, 0.95% active. U2OS KCNH2 3.1, thallium flux FluxOr; active compounds read low. AID 720553. activity change, % (tested at about 1.8 µM);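 active = maximum activity change below -70%; inconclusive = maximum activity change from -70% to -50%; inactive = maximum activity change above -50%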;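 note: thallium influx rate constant from kinetic fluorescence after stimulation buffer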
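Normalized rate constant (relative to positive and negative DMSO controls) derived from a 2 min kinetic fluorescence read after stimulation; U2OS cells expressing the 3.1 isoform via virus at 1.77 x 10^8 /mL.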
TRPV1 PAM: human TRPV1 potentiation. Q8NER1. TRPV1-expressing cells, Fluo-8 calcium influx, capsaicin EC20 potentiation. potentiation, % at 8.33 µM. 320,000 tested, 0.02% active. AID 540277; in the data active = potentiation above about 80%; inconclusive = between about 30% and that limit
Target sequence (Q8NER1 whole entry, looked up): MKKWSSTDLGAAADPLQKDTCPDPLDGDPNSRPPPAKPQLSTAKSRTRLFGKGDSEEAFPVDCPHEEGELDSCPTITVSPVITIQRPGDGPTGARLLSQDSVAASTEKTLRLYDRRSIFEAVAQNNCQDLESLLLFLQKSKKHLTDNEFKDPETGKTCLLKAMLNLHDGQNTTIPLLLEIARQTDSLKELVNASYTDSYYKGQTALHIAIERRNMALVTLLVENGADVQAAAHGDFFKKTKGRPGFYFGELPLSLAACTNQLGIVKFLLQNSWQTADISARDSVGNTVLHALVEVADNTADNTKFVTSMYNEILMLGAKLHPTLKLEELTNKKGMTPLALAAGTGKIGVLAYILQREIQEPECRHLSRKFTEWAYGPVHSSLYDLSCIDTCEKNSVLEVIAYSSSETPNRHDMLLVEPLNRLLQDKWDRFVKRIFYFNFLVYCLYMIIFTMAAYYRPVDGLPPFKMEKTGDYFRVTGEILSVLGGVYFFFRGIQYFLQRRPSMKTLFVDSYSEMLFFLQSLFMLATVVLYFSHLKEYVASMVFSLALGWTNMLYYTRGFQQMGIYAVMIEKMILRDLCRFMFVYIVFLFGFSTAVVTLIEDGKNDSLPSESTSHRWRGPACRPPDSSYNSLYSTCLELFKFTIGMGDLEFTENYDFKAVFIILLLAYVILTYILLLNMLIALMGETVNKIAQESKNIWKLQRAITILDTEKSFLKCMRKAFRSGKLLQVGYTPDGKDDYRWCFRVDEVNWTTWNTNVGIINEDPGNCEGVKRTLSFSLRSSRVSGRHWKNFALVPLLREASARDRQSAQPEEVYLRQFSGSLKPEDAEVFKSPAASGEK
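Cells expressing TRPV1 were dye-loaded with Fluo-8 and read kinetically: 10 s baseline, 3 min after compound (agonist portion), then 2 min after EC20 capsaicin (allosteric enhancer portion). Calcium-bound dye fluorescence at 480/520 nm.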
TRPV1 ag: activates the human vanilloid receptor TRPV1. Q8NER1. TRPV1-expressing cells, Fluo-8 calcium influx, agonist mode. activation, % at 8.33 µM. 320,000 tested, 0.19% active; in the data active = activation above about 80%; inconclusive = between about 30% and that limit
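Fluo-8 calcium influx in TRPV1-expressing cells, kinetic read (ex 480/em 520 nm). Compound added and read 3 min for agonist activity, followed by capsaicin at EC20 final and 2 min further read for enhancement.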
hERG WT inh: inhibitors of human wildtype KCNH2 potassium channel; Q12809; activity change, % at 1.84 µM; AID 720551; U2OS, BacMam KCNH2, thallium flux FluxOr; active compounds read low; 340,000 tested, 0.37% active;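 active = maximum activity change below -70%; inconclusive = maximum activity change between -70% and -50%; inactive = maximum activity change above -50%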
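U2OS cells were transduced with wild-type KCNH2 virus (2.03 x 10^8 / mL) for 4 h at room temperature, then cultured overnight at 37 C. Thallium flux was read with FluxOr dye. Rate constants were normalized to DMSO controls.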
A number is an active result; . = inactive; ? = inconclusive; / = no result shown. Hits are enriched below; roughly 1.3% of the tested compounds scored in any of these assays.

SMILES	KCNH2 3.1 block	TRPV1 PAM	TRPV1 ag	hERG WT inh
Cc1cc(C)nc(/N=C(\N)Nc2ccc(OCCC(C)C)cc2)n1	-82	.	.	.
COc1ccc(OC)c(-c2csc(NC(=O)C3COc4ccccc4O3)n2)c1 (stereo unspecified)	.	.	.	.
COc1ccc(CNCCC(c2ccccc2)c2ccc3c(c2)OCO3)cc1 (stereo unspecified)	-81	.	.	.
CN(CC(=O)Nc1ccccc1Br)C(=O)CN1CCN(Cc2cccc(Cl)c2)CC1	.	/	/	.
COc1cc(CN2CCN(CCCc3ccccc3)C(CCO)C2)cc(OC)c1O (stereo unspecified)	.	?	.	.
CC(C)(C)c1nc2scc(-c3ccc(Cl)cc3)c2c(=O)o1	-82	.	.	.
O=C(Nc1ccc(F)cc1)C1CCCN1S(=O)(=O)c1cccc2nsnc12 (stereo unspecified)	.	.	.	.
CC(=O)N1CCCC(N2CCN(c3cccc(C(F)(F)F)c3)CC2)C1 (stereo unspecified)	.	?	.	.
O=C(c1ccccc1)c1ccc(OCCCN2CCCC2)cc1	.	.	.	.
O=C(Nc1ccn(Cc2ccccc2)n1)c1ccc2c(c1)OCO2	-81	.	?	.
O=C(NCCc1ccccc1)C1CCN(S(=O)(=O)N2CCOCC2)CC1	.	.	.	-104
CCOc1ccc(NCc2cccn2-c2nnc(N3CCC(C(=O)NCCCN4CCCCC4C)CC3)s2)cc1 (stereo unspecified)	.	.	.	.
Cc1c(C)c2c(OCC(=O)NCc3ccncc3)cc3c(c2oc1=O)CCC(C)(C)O3	.	.	80.4	.
CCOc1ccc(C(=O)N2CCC3(CC2)NCCc2[nH]cnc23)cc1	-89.4	.	.	.
CC(=O)N1CCCc2cc(S(=O)(=O)CCC(=O)N3CCN(c4cccc(C)c4)C(C)C3)ccc21 (stereo unspecified)	-93	.	.	.
CCOc1ccc(S(=O)(=O)NCc2ccc3c(c2)OCO3)cc1	.	.	.	.
COc1cccc(/C=C/C(=O)Nc2cccc(C(C)=O)c2)c1OC	.	.	90	.
Cc1cccc(-c2sc(Nc3ccccc3)n[n+]2-c2ccc(F)cc2)c1	-92	.	.	.
COc1ccc(NC(=O)c2cccn2-c2nnc(N3CCCCC3)s2)cc1	/	.	.	/
COc1ccc(CNC(=O)CCNS(=O)(=O)c2ccc(NC(C)=O)cc2)cc1OC	.	.	.	.
CCCn1cnc2cc(NCc3ccc(Br)cc3)ccc21	-83	.	.	.
O=C(O)C1C2C=CC(C2)C1C(=O)NCCCN1CCCC1=O (stereo unspecified)	.	.	.	-128
CC1C2CC(C(CN(C)C)/C2=N/O)C1(C)C (stereo unspecified)	.	.	.	.
COc1ccc(CNCCC(c2ccc(OC(C)C)cc2)c2ccccc2OC)cc1OC (stereo unspecified)	-82	.	.	.
Nc1ncnc2c1ncn2[C@@H]1O[C@H](CNC(=O)[C@@H](N)Cc2ccc(C(F)(F)F)cc2)[C@@H](O)[C@H]1O	.	/	/	.
SMILES	KCNH2 3.1 block	TRPV1 PAM	TRPV1 ag	hERG WT inh
CCC(=O)c1cc(Br)ccc1OCC(=O)N1CCN(S(=O)(=O)c2ccccc2)CC1	.	/	/	.
COc1ccccc1CCN1C(=S)NC(C)(C)CC1(C)O (stereo unspecified)	.	.	.	.
COc1ccc(CCN(C)C2CCCN(S(=O)(=O)c3ccc(C)cc3)C2)cc1OC (stereo unspecified)	-83	.	.	.
Cc1cccc(CSCC(=O)N2CCN(S(=O)(=O)c3ccccc3C#N)CC2)c1	.	/	/	-238
O=C(NC1CCCC1)C(c1ccsc1)N(C(=O)Cc1cccs1)c1cccc(F)c1 (stereo unspecified)	.	.	.	.
COc1cc(C(=O)Nc2cc(S(C)(=O)=O)ccc2Cl)ccc1OCC(=O)N1CCOCC1	.	.	.	.
Cc1ccc(CN2CCN(Cc3cc(=O)c4ccccc4[nH]3)CC2CCO)o1 (stereo unspecified)	.	.	.	-118
Cc1ccc(N(c2ncnc(N)c2[N+](=O)[O-])C2CCCCC2)cc1	-86	.	?	.
O=C(N1CCOCC1)N1CCN(c2ccccc2)CC1	.	.	?	.
CC1CCN(CCCNC(=O)c2cc3c(s2)-c2ccccc2OC3)CC1	.	.	.	.
COc1ccc(N2CCN(C3CCCN(Cc4cccc(OC)c4)C3)CC2)cc1 (stereo unspecified)	.	.	.	.
O=C(c1ccc2c(c1)OCO2)C1CCCN(Cc2ccc(OC(F)F)cc2)C1 (stereo unspecified)	-94	.	.	.
Cc1ccccc1C(=O)c1cccn1CC(=O)NCCN1CCN(c2cccc(C)c2C)CC1	-78.7	.	.	?
